ChEMBL document CHEMBL4513146, “CO-ADD screening of Karazin Kharkiv National University (Ukraine) compounds”
Results with a measured potency or affinity are listed apart.

Tests used:
Klebsiella pneumoniae = conditions: Concentration 32 ug.mL-1;; ASSAY_TEST Inhibition of Bacterial Growth; detection method Absorption (OD600); MEDIA CAMHB; plate type 384well; NBS; CORNING #3640; time 18 hr
Candida albicans = conditions: Concentration 32 ug.mL-1; ASSAY_TEST Inhibition of Fungal Growth; detection method Absorption (OD530)
Cryptococcus neoformans = conditions: Concentration 32 ug.mL-1; ASSAY_TEST Inhibition of Fungal Growth; detection method Resazurin; Absorption (OD600-OD570); plate type 384well; NBS; CORNING #3640

SMILES	Inhibition (Klebsiella pneumoniae) [%]	Inhibition (Candida albicans) [%]	Inhibition (Cryptococcus neoformans) [%]
COC(=O)c1ccc(NC(=O)Cn2nc3ccc(S(=O)(=O)c4ccccc4)nn3c2=O)cc1	3.88	1.43	-5.62
CCc1ccc(N(Cc2ccccc2F)S(=O)(=O)c2cccn3c(C)nnc23)cc1	6.64	0.88	-9.4
CCOC(=O)c1ccc(NC(=O)Cn2nc3ccc(C(=O)Nc4cccc(C)c4)cn3c2=O)cc1	6.83	1.34	-36.79
Cc1cccc(C)c1NC(=O)CSc1nnc2c3cc(-c4ccc(F)cc4)nn3ccn12	-6.3	4.52	-11.19
Cc1ccc(-c2ccc3nn(Cc4cccc(Br)c4)c(=O)n3n2)cc1	7.86	-0.24	-13.72
O=C(CSc1nnc2c(=O)n(-c3ccccc3)ccn12)c1c[nH]c2ccccc12	19.5	3.09	-9.19
O=C(Cn1nc2c(Oc3ccccc3)nccn2c1=O)Nc1ccccc1F	-3.78	-2.47	-4.07
COc1ccccc1CNC(=O)Cn1nc2c(SCc3ccc(Cl)cc3)nccn2c1=O	9.05	2.3	-6.8
COc1ccc(CNC(=O)Cn2nc3c(N4CCOCC4)nccn3c2=O)cc1	16.6	6.15	-8.83
COc1ccc(OC)c(NC(=O)Cn2nc3ccc(SCc4ccc(Cl)cc4)nn3c2=O)c1	2.51	9.63	-22.41
